# Measured values reported in PubChem BioAssay (NCI).
# Compounds without any hit were thinned out: in the full panel of roughly 79,000, 15% have a hit. Unmarked numbers belong to inactive results. The source made the active and inactive calls. No stated cut-off is given here; in the data, active means growth inhibition above about 70%; inactive means the rest.
# Key:
# [1] = NCI Yeast Anticancer Drug Screen. Data for the rad52 strain (AID 147);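 further: 0% = growth of vehicle-treated control cultures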; settings: S. cerevisiae rad52 mutant growth inhibition, stronger effect = higher value
# In short: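 Vehicle-treated cultures served as the reference for growth inhibition of compound-exposed yeast bearing a DNA repair mutation.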
# [2] = NCI Yeast Anticancer Drug Screen. Data for the rad50EPP+ strain (AID 151);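 further: 0% = growth of vehicle-treated control cultures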; settings: S. cerevisiae rad50 mutant strain, stronger effect = higher value
# In short: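 In this screen, rad50EPP+ yeast were exposed to compounds. Growth inhibition was scored against vehicle-treated controls.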
# [3] = NCI Yeast Anticancer Drug Screen. Data for the mgt1 strain (AID 153); settings: S. cerevisiae mgt1 mutant growth inhibition, stronger effect = higher value
# In short: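 mgt1 strain exposed; growth vs vehicle control recorded as inhibition.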
# [4] = NCI Yeast Anticancer Drug Screen. Data for the rad50 strain (AID 155);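 further: 0% = growth of vehicle-only cultures of the same strain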; settings: S. cerevisiae rad50 strain growth inhibition, stronger effect = higher value
# In short: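 Readout: growth inhibition relative to vehicle-treated cultures. Compound exposure was carried out in a genetically defined yeast strain deficient in DNA damage repair.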
# [5] = NCI Yeast Anticancer Drug Screen. Data for the mec2-1 strain (AID 157); settings: S. cerevisiae mec2-1 strain, stronger effect = higher value
# In short: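 Vehicle-treated cultures served as reference for growth inhibition of compound-exposed mec2-1 yeast.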
# [6] = NCI Yeast Anticancer Drug Screen. Data for the rad14 strain (AID 159);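 further: 0% = growth of vehicle-treated control cultures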; settings: S. cerevisiae rad14 strain growth inhibition, stronger effect = higher value
# In short: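 Growth inhibition vs vehicle controls; genetically altered yeast strain (DNA damage repair defect) treated with test compounds.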
# [7] = NCI Yeast Anticancer Drug Screen. Data for the sgs1 mgt1 strain (AID 161);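 further: 0% = growth of cultures given vehicle only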; settings: S. cerevisiae sgs1 mgt1 strain, stronger effect = higher value
# In short: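 Genetically altered yeast, compound exposure, growth inhibition relative to vehicle.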
# [8] = NCI Yeast Anticancer Drug Screen. Data for the CLN2oe strain (AID 163);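 further: 0% = growth of vehicle-only control cultures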; settings: S. cerevisiae CLN2oe strain, stronger effect = higher value
# In short: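 Inhibition relative to vehicle-treated yeast is reported. Cells: strain with genetic alteration in cell-cycle control, grown with compound.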
# [9] = NCI Yeast Anticancer Drug Screen. Data for the cln2 rad14 strain (AID 165);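 further: 0% = growth equal to vehicle treated cultures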; settings: S. cerevisiae cln2 rad14 strain, stronger effect = higher value
# In short: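 Each compound was tested on cln2 rad14 yeast. Inhibition of growth was calculated against vehicle-exposed controls.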
# [10] = NCI Yeast Anticancer Drug Screen. Data for the bub3 strain (AID 167); settings: S. cerevisiae bub3 mutant strain, stronger effect = higher value
# In short: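 Readout: yeast growth inhibition, expressed relative to vehicle-only wells. The test organism is a mutant strain from a panel with lesions in DNA repair or checkpoint genes.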
# [11] = NCI Yeast Anticancer Drug Screen. Data for the wt2 strain (AID 169);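 further: 0% = growth of vehicle-treated yeast cultures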; settings: S. cerevisiae wt2 strain growth inhibition, stronger effect = higher value
# In short: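 Inhibition of yeast growth was determined after compound treatment, normalised to controls receiving only vehicle.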
# [12] = NCI Yeast Anticancer Drug Screen. Data for the mlh1 strain (AID 171);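 further: 0% = growth of vehicle-treated control cultures of the same strain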; settings: S. cerevisiae mlh1 strain growth inhibition, stronger effect = higher value
# In short: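 Vehicle-normalised growth inhibition of a repair- or checkpoint-altered yeast strain following compound treatment.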
# [13] = NCI Yeast Anticancer Drug Screen. Data for the sgs1 strain (AID 173);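 further: 0% = growth of vehicle-only control cultures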; settings: S. cerevisiae sgs1 mutant, stronger effect = higher value
# In short: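 Screen format: yeast with repair or checkpoint alterations, compound exposure, growth read relative to vehicle.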
# [14] = NCI Yeast Anticancer Drug Screen. Data for the mlh1 rad18 strain (AID 175); settings: S. cerevisiae mlh1 rad18 strain growth inhibition, stronger effect = higher value
# In short: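 Vehicle-treated cultures served as the reference for growth inhibition in a yeast strain carrying DNA damage repair alterations exposed to each compound.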
# [15] = NCI Yeast Anticancer Drug Screen. Data for the rad18 strain (AID 177); settings: S. cerevisiae rad18 mutant growth inhibition, stronger effect = higher value
# In short: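 Test articles were incubated with altered yeast defective in DNA damage repair. Results are given as inhibition of growth versus vehicle.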
# [16] = at 5.0 µM (retest, dose inferred, filed as 0.5)
# [17] = at 50.0 µM (retest, dose inferred, filed as 5.0)
compound,measurement,setting,value
O=[N+]([O-])c1cc([As](Br)c2ccc(O)c([N+](=O)[O-])c2)ccc1O,growth inhibition,[1]; at 1.2 µM,15%
same,growth inhibition,[1]; at 3.7 µM,57%
same,growth inhibition,[1]; at 11.0 µM,99% (active)
same,growth inhibition,[1]; at 33.0 µM,99% (active)
same,growth inhibition,[1]; at 100.0 µM,98% (active)
same,growth inhibition,[2]; at 1.2 µM,0%
same,growth inhibition,[2]; at 3.7 µM,3%
same,growth inhibition,[2]; at 11.0 µM,26%
same,growth inhibition,[2]; at 33.0 µM,74% (active)
same,growth inhibition,[2]; at 100.0 µM,99% (active)
same,growth inhibition,[3]; at 1.2 µM,28%
same,growth inhibition,[3]; at 3.7 µM,88% (active)
same,growth inhibition,[3]; at 11.0 µM,100% (active)
same,growth inhibition,[3]; at 33.0 µM,99% (active)
same,growth inhibition,[3]; at 100.0 µM,99% (active)
same,growth inhibition,[4]; at 1.2 µM,28%
same,growth inhibition,[4]; at 3.7 µM,89% (active)
same,growth inhibition,[4]; [16],99% (active)
same,growth inhibition,[4]; at 11.0 µM,99% (active)
same,growth inhibition,[4]; at 33.0 µM,99% (active)
same,growth inhibition,[4]; [17],99% (active)
same,growth inhibition,[4]; at 50.0 µM,99.5% (active)
same,growth inhibition,[4]; at 100.0 µM,98% (active)
same,growth inhibition,[5]; at 1.2 µM,60%
same,growth inhibition,[5]; at 3.7 µM,93% (active)
same,growth inhibition,[5]; [16],99% (active)
same,growth inhibition,[5]; at 11.0 µM,99% (active)
same,growth inhibition,[5]; at 33.0 µM,100% (active)
same,growth inhibition,[5]; [17],99% (active)
same,growth inhibition,[5]; at 50.0 µM,99.8% (active)
same,growth inhibition,[5]; at 100.0 µM,100% (active)
same,growth inhibition,[6]; at 1.2 µM,31%
same,growth inhibition,[6]; at 3.7 µM,69%
same,growth inhibition,[6]; at 11.0 µM,100% (active)
same,growth inhibition,[6]; at 33.0 µM,100% (active)
same,growth inhibition,[6]; at 100.0 µM,99% (active)
same,growth inhibition,[7]; [16],99% (active)
same,growth inhibition,[7]; [17],99% (active)
same,growth inhibition,[7]; at 50.0 µM,99.5% (active)
same,growth inhibition,[8]; at 1.2 µM,16%
same,growth inhibition,[8]; at 3.7 µM,22%
same,growth inhibition,[8]; at 11.0 µM,93% (active)
same,growth inhibition,[8]; at 33.0 µM,98% (active)
same,growth inhibition,[8]; at 100.0 µM,98% (active)
same,growth inhibition,[9]; [16],98% (active)
same,growth inhibition,[9]; [17],99% (active)
same,growth inhibition,[9]; at 50.0 µM,99.5% (active)
same,growth inhibition,[10]; at 1.2 µM,97% (active)
same,growth inhibition,[10]; at 3.7 µM,98% (active)
same,growth inhibition,[10]; [16],93% (active)
same,growth inhibition,[10]; at 11.0 µM,97% (active)
same,growth inhibition,[10]; at 33.0 µM,98% (active)
same,growth inhibition,[10]; [17],99% (active)
same,growth inhibition,[10]; at 50.0 µM,99.5% (active)
same,growth inhibition,[10]; at 100.0 µM,99% (active)
same,growth inhibition,[11]; at 1.2 µM,12%
same,growth inhibition,[11]; at 3.7 µM,94% (active)
same,growth inhibition,[11]; at 11.0 µM,99% (active)
same,growth inhibition,[11]; at 33.0 µM,99% (active)
same,growth inhibition,[11]; at 100.0 µM,99% (active)
same,growth inhibition,[12]; at 1.2 µM,31%
same,growth inhibition,[12]; at 3.7 µM,75% (active)
same,growth inhibition,[12]; at 11.0 µM,99% (active)
same,growth inhibition,[12]; at 33.0 µM,100% (active)
same,growth inhibition,[12]; at 100.0 µM,100% (active)
same,growth inhibition,[13]; at 1.2 µM,33%
same,growth inhibition,[13]; at 3.7 µM,90% (active)
same,growth inhibition,[13]; at 11.0 µM,99% (active)
same,growth inhibition,[13]; at 33.0 µM,99% (active)
same,growth inhibition,[13]; at 100.0 µM,99% (active)
same,growth inhibition,[14]; [16],99% (active)
same,growth inhibition,[14]; [17],99% (active)
same,growth inhibition,[14]; at 50.0 µM,99.8% (active)
same,growth inhibition,[15]; at 1.2 µM,26%
same,growth inhibition,[15]; at 3.7 µM,85% (active)
same,growth inhibition,[15]; at 11.0 µM,99% (active)
same,growth inhibition,[15]; at 33.0 µM,99% (active)
same,growth inhibition,[15]; at 100.0 µM,98% (active)
